PubChem BioAssay
Activity calls are given as the source filed them. How the calls were made is not given here.

These molecules were tested against Pantothenate synthetase (Mycobacterium tuberculosis (strain ATCC 25618 / H37Rv)) (UniProt P9WIL5) (assay: Coupled enzyme confirmation of inhibitors against recombinant Mtb PanC (AID 375;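 further: 0% = full reaction with vehicle and 100% = no enzyme background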)). Conditions: coupled enzyme assay; at 10 µM, stronger effect = higher value.
Chain of Pantothenate synthetase (Mycobacterium tuberculosis (strain ATCC 25618 / H37Rv)) (P9WIL5 whole entry, looked up): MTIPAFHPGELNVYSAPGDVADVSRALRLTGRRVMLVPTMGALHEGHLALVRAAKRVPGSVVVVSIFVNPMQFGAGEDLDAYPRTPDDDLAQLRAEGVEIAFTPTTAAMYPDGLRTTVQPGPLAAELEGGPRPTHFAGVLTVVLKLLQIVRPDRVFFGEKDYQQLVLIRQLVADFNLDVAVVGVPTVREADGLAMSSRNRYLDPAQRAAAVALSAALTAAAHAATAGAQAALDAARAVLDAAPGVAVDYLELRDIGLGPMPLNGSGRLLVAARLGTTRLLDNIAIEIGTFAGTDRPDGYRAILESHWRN

Compound	inhibition
CC[C@H]1OC(=O)C[C@@H](O)[C@H](C)[C@@H](O[C@@H]2O[C@H](C)C[C@H](N(C)C)[C@H]2O)[C@@H](CC=O)C[C@@H](C)C(=O)C=C[C@]2(C)O[C@H]2[C@@H]1C	0% (inactive)
C=CCc1cc(OC)ccc1OCC(O)CN1CCN(c2ccc(OC)cc2)CC1 (stereo not given)	1% (inactive)
COC(=O)Cc1c(C)c2ccc(OCC(=O)N3CCOCC3)cc2oc1=O	0% (inactive)
COC(=O)c1ccc(C(=O)OC)c(NC(=O)Nc2ccc3c(c2)OCO3)c1	0% (inactive)
COC(=O)c1ccc(CNC(=O)COc2ccccc2Br)o1	5% (inactive)
O=C(NCc1ccco1)Nc1ccc2nsnc2c1	6% (inactive)
O=C(Nc1nonc1NC(=O)C1CCCCC1)C1CCCCC1	0% (inactive)
O=C(NCCN1CCCC1)C1COc2ccccc2O1 (stereo not given)	3% (inactive)
CC(=O)Nc1cc2c(nc1C)nc(C)n2Cc1ccc(Br)cc1	0% (inactive)
N#CCSCC(=O)Nc1ccc(F)cc1	0% (inactive)
Cc1ccc(-c2ccc(/C=N/n3cnnc3)o2)cc1Cl	11% (inactive)
Cc1ccc2c(c1)NC(=O)C(CC(=O)NC1CCCCC1C)O2 (stereo not given)	11% (inactive)
C=CCOc1ccccc1/C=c1\sc2nc(=O)c(C)nn2c1=O	0% (inactive)
c1ccc2c(SCc3cn4cccnc4n3)ncnc2c1	2% (inactive)
Cc1ccc2nc(NC(=O)Cn3cc4c(n3)CCCCC4)sc2c1	0% (inactive)
COc1ccc(N(CC(=O)O)S(=O)(=O)c2ccc(OC)c(OC)c2)cc1	5% (inactive)
COc1ccc(C2CC(c3cccs3)n3nc(N)nc3N2)cc1 (stereo not given)	0% (inactive)
O=C(Cn1nnc(-c2ccc(S(=O)(=O)N3CCCC3)cc2)n1)NCC1CCCO1 (stereo not given)	0% (inactive)
NC(=O)C1(N2CCCCC2)CCN(Cc2ccccc2Cl)CC1	0% (inactive)
COc1ccc(CC(=O)N2CCOCC2)cc1OC	2% (inactive)

Compound	inhibition
CCOC(=O)c1sc2cccc(F)c2c1N	13% (inactive)
COC(=O)CSc1nc2nc(C)cc(C)n2n1	7% (inactive)
CCc1nnc(NC(=O)CCC(=O)Nc2ccccc2)s1	4% (inactive)
O=C(O)CCc1ccc(-c2cccs2)n1NC(=O)c1ccccc1Br	0% (inactive)
Cc1cccc(NC(=O)C2CCCN2C(=O)OCC(C)C)c1C (stereo not given)	0% (inactive)
CCCCOC(=O)Cn1c(=O)oc2ccc(C)cc21	0% (inactive)
Cc1ccc(OCC(=O)NCCN2CCCC2)cc1	0% (inactive)
O=C(CN(C(=O)CCNC(=O)c1ccco1)c1ccccc1)NC1CCCC1	2% (inactive)
Nc1ccc2cn[nH]c2c1	0% (inactive)
COc1cc2cc(C(c3nnnn3C3CCCC3)N(C)C3CCCCC3)c(=O)[nH]c2cc1OC (stereo not given)	9% (inactive)
CC(=O)c1cccc(NC(=O)c2ccc(NS(C)(=O)=O)cc2)c1	1% (inactive)
COC(=O)c1ccc2c(=O)n(CC3CCCO3)c(=S)[nH]c2c1 (stereo not given)	0% (inactive)
CCOC(=O)C(CCc1nnc(N)s1)C(=O)OCC	4% (inactive)
COC(=O)c1ccccc1NC(=O)c1noc2c1CCC2	0% (inactive)
COC(=O)c1ccccc1NC(=O)C1CCCCC1C(=O)O (stereo not given)	0% (inactive)
Cn1c(=O)c2c(nc(CN3CCN(c4ccccc4F)CC3)n2CCN2CCOCC2)n(C)c1=O	0% (inactive)
Cc1ccc(Cn2c(NCCc3ccccc3)nc3c2c(=O)n(C)c(=O)n3C)cc1	4% (inactive)
Cc1ccccc1NC(=O)c1ccc(NC(=O)c2ccco2)cc1	0% (inactive)
COc1ccc(-c2cc(C(F)(F)F)n3nc(C(=O)N4CCOCC4)nc3n2)cc1	8% (inactive)
COc1cc(OC)c(C(=O)Nc2ccc(N(C)C)cc2)cc1OC	4% (inactive)
